Test results: PubChem BioAssay (NCI)
About 79,000 compounds went through this panel and 15% of them were active in at least one assay; those are over-represented in the sample as a whole. No stated cut-off is given here; in the data, active means growth inhibition above about 70%; inactive means the rest.

What was measured:
[1] = NCI Yeast Anticancer Drug Screen. Data for the rad50 strain (AID 155);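 further: 0% = growth of vehicle-only cultures of the same strain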; conditions: S. cerevisiae rad50 strain growth inhibition; at 50.0 µM; active compounds read high
How it was run: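 Cells are treated with compound, grown, and their growth is then scored against vehicle-only cultures of the same repair-deficient yeast strain.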

[2] = NCI Yeast Anticancer Drug Screen. Data for the mec2-1 strain (AID 157); conditions: S. cerevisiae mec2-1 strain, at 50.0 µM, active compounds read high
How it was run: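 Yeast mec2-1 mutant treated with compound. Readout: growth inhibition vs vehicle controls.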

[3] = NCI Yeast Anticancer Drug Screen. Data for the sgs1 mgt1 strain (AID 161);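 further: 0% = growth of cultures given vehicle only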; conditions: S. cerevisiae sgs1 mgt1 strain, at 50.0 µM, active compounds read high
How it was run: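 Test agents were incubated with a DNA-repair-mutant yeast strain. Growth was then read and compared against vehicle-treated controls.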

[4] = NCI Yeast Anticancer Drug Screen. Data for the cln2 rad14 strain (AID 165);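 further: 0% = growth equal to vehicle treated cultures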; conditions: S. cerevisiae cln2 rad14 strain, at 50.0 µM, active compounds read high
How it was run: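 cln2 rad14 yeast strain; compound exposure; growth inhibition read vs vehicle controls.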

[5] = NCI Yeast Anticancer Drug Screen. Data for the bub3 strain (AID 167); conditions: S. cerevisiae bub3 mutant strain, at 50.0 µM, active compounds read high
How it was run: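 Part of a panel of yeast mutants defective in DNA damage repair or cell cycle regulation. Each strain is grown with compound, and inhibition is calculated relative to solvent-treated cultures.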

[6] = NCI Yeast Anticancer Drug Screen. Data for the mlh1 rad18 strain (AID 175); conditions: S. cerevisiae mlh1 rad18 strain growth inhibition; at 50.0 µM; active compounds read high
How it was run: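 Yeast w/ defined DNA-repair lesions; compound exposure; growth vs vehicle controls → % inhibition.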

Measured: growth inhibition

CC(C)(O)C(C)(O)C#CC(C)(O)C(C)(C)O (stereo unspecified)
inactive: [1] -2.65% | [2] 1.2% | [3] 1.3% | [4] -15.2% | [5] 2.5% | [6] 6.75%

Cc1cc(N(CCC#N)CCC#N)ccc1/C(N=Nc1ccc(Cl)cc1)=N\NC(=O)c1ccccc1
inactive: [1] 1.3% | [2] -2.65% | [3] -0.5% | [4] -10.2% | [5] -7.3% | [6] -31.1%

CC1(C)OC2COC3OC(C)(C)OC3(CO)C2O1 (stereo unspecified)
inactive: [1] -1.7% | [2] -17.8% | [3] -6.1% | [4] -4.9% | [5] 20.5% | [6] 5.15%

O=C(O)c1cc2cc(O)ccc2[nH]1
inactive: [1] 2.6% | [2] 3.6% | [3] 20.9% | [4] 3% | [5] 10.4% | [6] -5.25%

O=C1CCCC(=O)C1=Cc1c[nH]c2ccccc12
inactive: [1] 4.3% | [2] 2% | [3] -4.35% | [4] -43% | [5] -16.1% | [6] 15.1%

CNC(=S)NNC1=NCCCCN1
inactive: [1] -41.2% | [2] -20% | [3] -16.1% | [4] 3.9% | [5] 2.1% | [6] -16.1%

CC(=O)Nc1ccc(O)c([N+](=O)[O-])c1
inactive: [1] 3.1% | [2] 3.3% | [3] 3.3% | [4] -36% | [5] -9.15% | [6] -11.4%

Cc1c(C2(c3cc(C(C)C)c(O)c(CN(CC(=O)O)CC(=O)O)c3C)OS(=O)(=O)c3ccccc32)cc(C(C)C)c(O)c1CN(CC(=O)O)CC(=O)O
inactive: [1] 4.3% | [2] 0.7% | [3] -1.75% | [4] 24.7% | [5] 2.8% | [6] 4.95%

N#C/C(=C\c1cccc(Cl)c1)C(=O)c1ccccc1
inactive: [1] 1.1% | [2] 11.3% | [3] -1.35% | [4] 13.1% | [5] 0.2% | [6] 33.2%

CCOC(=O)CC(=O)C(=O)NNC1=NCCCN1
inactive: [1] 7.25% | [2] -5.35% | [3] -20.1% | [4] 14.2% | [5] 2.3% | [6] 0.45%

Nc1nc2[nH]c(=O)c(C(=O)O)nc2c(=O)[nH]1
inactive: [1] 8.35% | [2] -6.15% | [3] -5.05% | [4] -16.6% | [5] 10.4% | [6] -11.6%

C=C1CCCC2OC(OC)CCC12 (stereo unspecified)
inactive: [1] -23.4% | [2] -10.8% | [3] -6.5% | [4] 0.75% | [5] -21.9% | [6] -10.6%

COC(=O)[C@@H](N1C(=O)c2ccccc2C1=O)C1(C)CC(Cl)=NO1 (stereo partly specified)
inactive: [1] -14.4% | [2] 2.75% | [3] -14.7% | [4] -11.8% | [5] 4.45% | [6] 12.1%

OCc1ccc2ccc3ccc(CO)nc3c2n1
inactive: [1] 14.4% | [2] 15.4% | [3] 5.6% | [4] -25.4% | [5] 15.4% | [6] 13.9%

CCCCCCCCC(Nc1ccccc1)C(O)CCCCCCCC(=O)O (stereo unspecified) (tested in a mixture with another compound)
inactive: [1] -0.1% | [2] 1.8% | [3] 7.5% | [4] -6.1% | [5] -7.35% | [6] 16.2%

Cc1ccccc1N=Nc1c(O)n(-c2ccccc2)c(=S)n(-c2ccccc2)c1=O
inactive: [1] 43.5% | [2] 0.9% | [3] 28.6% | [4] -18.9% | [5] 2.2% | [6] 14.4%

CC(C)(O)c1c(F)c(F)c(F)c(F)c1F
inactive: [1] 17.2% | [2] -13.7% | [3] 5.1% | [4] 17.6% | [5] 27.8% | [6] 7.15%

CC(C)CN(CC(C)C)C(=O)CCl
inactive: [1] -3.1% | [2] -0.3% | [3] 14.1% | [4] -15.9% | [5] 6% | [6] -1.65%

C/C=C/C(=O)OCCC[N+](C)(C)C
inactive: [1] 8.8% | [2] 12.3% | [3] 2.8% | [4] -0.95% | [5] 13.9% | [6] -23.8%

O/N=C/C(=Nc1ccc2ccccc2c1)NO
inactive: [1] 41% | [2] 3.25% | [3] -4.5% | [4] -18.2% | [5] -8.45% | [6] 23.5%

O=C(c1ccco1)C(O)c1ccccc1 (stereo unspecified)
inactive: [1] 1.3% | [2] 8.9% | [3] -2.6% | [4] -2.55% | [5] -11.9% | [6] 5.95%

CCCC1SCC(C)(C)NC1=O (stereo unspecified)
inactive: [1] 4.85% | [2] 3.25% | [3] -1.9% | [4] -18.4% | [5] 7.05% | [6] -2.4%

CC(C)(C)OC(=O)N(CCNS(=O)(=O)c1cccc2cnccc12)CCC(=O)ON1C(=O)CCC1=O
inactive: [1] 4.7% | [2] -0.2% | [3] 17.8% | [4] 14.7% | [5] 23.3% | [6] 6.35%

COC(=O)C1=C(NC(=O)Nc2ccc(OC)cc2)OC(C)(C)C1c1ccc(Cl)cc1 (stereo unspecified)
inactive: [1] 25.9% | [2] 41.7% | [3] 30.4% | [4] 3.75% | [5] 24.1% | [6] 43.4%

CN(C)C(=O)CC(O)c1ccccc1 (stereo unspecified)
inactive: [1] 13.9% | [2] -9.95% | [3] 1.6% | [4] -30.2% | [5] -2.55% | [6] 4.75%

CC(C(=O)O)C(C)(O)C(C)(C)C (stereo unspecified)
inactive: [1] -3.9% | [2] 1.05% | [3] -5.25% | [4] -37.4% | [5] 12.2% | [6] -6.95%

N=C(N)SCc1cn2ccccc2n1
inactive: [1] -37% | [2] -30.5% | [3] -62.7% | [4] 1.35% | [5] -27.6% | [6] -50.8%

C=CC(O)C(C)C (stereo unspecified)
inactive: [1] 10.7% | [2] -8.35% | [3] -2.55% | [4] -2.95% | [5] -1.55% | [6] 3.1%

NC(=S)N1CC=CCC1
inactive: [1] -8.65% | [2] 0.9% | [3] -3.4% | [4] 7.95% | [5] 3.9% | [6] -6.8%

Cc1cc(O)cc(O)c1C(=O)O[C@]1(C)C(=O)C=C2C=C(/C=C/C(=O)O)OC=C2C1=O
inactive: [1] -2.6% | [2] -16.9% | [3] -9.95% | [4] 9.6% | [5] -13.5% | [6] -3.9%

CN1CCN(CC(=O)N2c3ccccc3Sc3cc4ccccc4cc32)CC1
inactive: [1] 2.3% | [2] -3.3% | [3] -30% | [4] -1.95% | [5] -13.7% | [6] 28.6%

CCN1C(=O)Nc2ccc(Cl)cc2C1(O)c1ccccc1 (stereo unspecified)
inactive: [1] 6.25% | [2] 12.6% | [3] 1.55% | [4] 10.8% | [5] -12.8% | [6] -6.35%

O=S1(=O)OCCOS(=O)(=O)C1F
inactive: [1] -69% | [2] -4.65% | [3] -22.4% | [4] -23.2% | [5] -5.35% | [6] -16.1%

CC1CC(c2ccccc2)(c2ccccc2)CN1C (stereo unspecified)
inactive: [1] -16.1% | [2] 9.4% | [3] 6.55% | [4] -45.3% | [5] 15.2% | [6] 8.5%

O=C(OCc1ccccc1)c1ccccc1-c1c2ccc(=O)cc-2oc2cc(OCc3ccccc3)ccc12
inactive: [1] 33.4% | [2] 18% | [3] 40.9% | [4] 23.6% | [5] 21.3% | [6] 26.1%

CC(=O)OCC(=O)C1(O)CCC2C3CCC4CC(=O)CCC4(C)C3C(=O)CC21C (stereo unspecified)
inactive: [1] -3.65% | [2] -5.65% | [3] -11.8% | [4] 20.2% | [5] 3.7% | [6] 9.4%

O=C1CSC(c2ccc(F)cc2)N1c1nncs1 (stereo unspecified)
inactive: [1] 5.2% | [2] 3.65% | [3] 9.7% | [4] 3.6% | [5] 31.6% | [6] 7.45%

CC(C)(C)C(=O)C(c1ccc(-c2cscn2)cc1)c1ccc(-c2cscn2)cc1
inactive: [1] -2% | [2] -2.8% | [3] -1.1% | [4] 1.3% | [5] -5.3% | [6] -22.2%

Cc1ccc(S(=O)(=O)NC(=O)c2ncn(C3OC(CO)C(O)C3O)c2N)cc1 (stereo unspecified)
inactive: [1] -5.15% | [2] 10.8% | [3] 12.7% | [4] 15.1% | [5] 1.5% | [6] 1.55%

O=C1c2ccccc2C(=O)N1CCn1[nH]c(=O)c2ccccc2c1=O
inactive: [1] -3.25% | [2] -10.4% | [3] -6.55% | [4] 8.9% | [5] -3.6% | [6] 14.1%

COc1ccc(C2(c3ccc(OC)cc3)c3ccccc3Cc3c(OC)cccc32)cc1
inactive: [1] -1.55% | [2] 16.7% | [3] -5.65% | [4] 2.8% | [5] -11.2% | [6] 6.4%
